Experimental findings from PubChem BioAssay (Tox21) are described below.

A short description of experiment [1]: qHTS assay to identify small molecule agonists of the RXR signaling pathway - cell viability counter screen (AID 1159529). Also: nearly all actives have a fitted effect of over 50% in size. Also: potency is read from the fitted curve at half-maximal effect. Summed up:
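Compounds dissolved in DMSO were pinned onto HEK 293T cells carrying a beta-lactamase reporter under RXR-alpha control and incubated 16 hr. Cytotoxicity was then quantified by CellTiter-Glo luminescence.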
(In general: Quantitative high-throughput screening tests each substance at several concentrations.)

Experiment [2] is described as follows: qHTS assay to identify small molecule antagonists of the retinoid acid receptor (RAR) signaling pathway - cell viability counter screen (AID 1159551). Also: nearly all actives have a fitted effect of over 35% in size. Summed up: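 C3RL4 cells were seeded overnight at 37 C, then treated with compounds plus 1 uM (final) retinol for 6 h at 37 C. Viability was read as ATP by CellTiter-Glo luminescence after 30 min at room temperature.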

A short description of experiment [3]: qHTS assay to identify small molecule agonists of the retinoic acid receptor (RAR) signaling pathway (AID 1159553). Also: potency is read from the fitted curve at half-maximal effect. Summed up: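 C3RL4 cells carrying a RARE luciferase reporter were plated overnight at 37 C, then exposed to compounds in DMSO for 6 hr at 37 C and 5% CO2. Luminescence was read 30 min after luciferase reagent addition at room temperature.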
A short description of experiment [4]: qHTS assay to identify small molecule antagonists of the estrogen related receptor (ERR) signaling pathway from Tox21 library - cell viability counter screen (AID 1224834). Also: nearly all actives have a fitted effect of over 30% in size. Also: potency is read from the fitted curve at half-maximal effect. Summed up: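 ERR reporter cells were plated 6 h before compound addition, then exposed to test compounds in DMSO for 17.5 h at 37 C. Viability was read as CellTiter-Fluor fluorescence after a 30-minute incubation at 37 C.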

Experiment [5] concerns the target Luciferin 4-monooxygenase (Photinus pyralis) (UniProt P08659). In words: qHTS assay to identify small molecule inhibitors of firefly luciferase (AID 1224835). Also: nearly all actives have a fitted effect of over 25% in size. Also: potency is read from the fitted curve at half-maximal effect. Summed up: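 Quantitative HTS format; KM concentrations of both substrates. Purified P. pyralis FLuc activity quantified from luminescence images.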
The nature of experiment [6]: qHTS assay to identify small molecule agonists of the constitutive androstane receptor (CAR) signaling pathway - cell viability counter screen (AID 1224836). Also: series mostly up to about 92 µM; nearly all actives have a fitted effect of over 45% in size. Summed up:
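23 h treatment, 37 C, 5% CO2. Cell line: HepG2 stably expressing hCAR with a CYP2B6-2.2kb construct. Co-treatment: PK11195, 0.75 uM final. Read-out: CellTiter-Fluor fluorescence intensity.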

A short description of experiment [7]: qHTS assay to identify small molecule antagonists of the constitutive androstane receptor (CAR) signaling pathway - cell viability counter screen (AID 1224837). Also: series mostly up to about 92 µM; nearly all actives have a fitted effect of over 45% in size. Summed up:
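HepG2 cells stably expressing hCAR and a CYP2B6-2.2kb reporter were plated and pre-incubated 4 hr at 37 C/5% CO2, then given compounds at 15 concentrations plus 50 nM CITCO (final). After 23 hr, viability was read by CellTiter-Fluor fluorescence.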

Experiment [8] can be described thus: qHTS assay to identify small molecule antagonists of the estrogen related receptor signaling pathway with the pleiotropic PPARgamma coactivator (PGC) from Tox21 10K library - cell viability counter screen (AID 1224840; active = well fitted cell-killing curve with a large enough effect in the repeat runs, not every such curve was filed as active; also: nearly all actives have a fitted effect of over 40% in size; also: potency is read from the fitted curve at half-maximal effect). Summed up:
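PGC/ERR cells were seeded at 2,000 cells/well and left 6 hours at 37 C/5% CO2 before pin-tool addition of compounds in DMSO. After 17.5 hours at 37 C, CellTiter-Fluor was added and fluorescence read 30 minutes later.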

The nature of experiment [9]: qHTS assay to identify small molecule antagonists of the estrogen related receptor signaling pathway with the pleiotropic PPARgamma coactivator (PGC) from Tox21 10K library (AID 1224841; call rule not given here; also: actives are mostly falling curves and most rising ones were filed inactive; nearly all actives have a fitted effect of over 50% in size; also: potency is read from the fitted curve at half-maximal effect). Summed up:
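PGC/ERR reporter cells were seeded at 2,000 cells/well and held 6 hours at 37 C/5% CO2 before pin-tool addition of compounds in DMSO. After 18 hours at 37 C, One-Glo was added and luminescence read after 30 minutes at room temperature.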

A short description of experiment [10]: qHTS assay to identify small molecule agonists of the estrogen related receptor signaling pathway with the pleiotropic PPARgamma coactivator (PGC) from Tox21 10K library (AID 1224842). Also: nearly all actives have a fitted effect of over 15% in size. Summed up:
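PGC/ERR reporter cells (NTP line) were seeded 2,000 per well, rested 6 h at 37 C/5% CO2, then pin-dosed with compounds in DMSO for 18 h at 37 C; luciferase read by One-Glo luminescence after 30 min at room temperature.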

Experiment [11] deals with Thyrotropin receptor (Homo sapiens) (UniProt P16473). Nature of the experiment: qHTS assay to identify small molecule agonists of the thyroid stimulating hormone receptor (TSHR) signaling pathway (AID 1224843; calls by dose curve; also: nearly all actives have a fitted effect of over 45% in size). Summed up:
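Cell line HEK293 with TSHR; density 800/well. Exposure 30 min RT. Readout HTRF cAMP (cAMP-d2/anti-cAMP-cryptate), 1 h RT before reading.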

Experiment [12] can be described thus: qHTS assay to identify small molecule agonists of the hypoxia (HIF-1) signaling pathway - cell viability counter screen (AID 1224844; calls by dose curve; also: nearly all actives have a fitted effect of over 50% in size). Summed up:
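HRE-bla ME-180 cells in medium with 0.5% dialyzed FBS were preincubated 5 hrs at 37C, exposed to compounds for 17 hrs, then viability was read as CellTiter-Glo luminescence after 30 min at room temperature, in the reporter wells.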

Experiment [13] in a line: qHTS assay to identify small molecule agonists of H2AX (AID 1224845; active = well fitted activation curve with a large enough effect in the signal ratio in the repeat runs, not every such curve was filed as active; the % refers to the signal ratio; also: potency is read from the fitted curve at half-maximal effect). Summed up:
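Wild-type CHO-K1 cells plated overnight, then exposed 3 hr at 37C to compounds at 15 concentrations (0.76% DMSO). Lysed, then HTRF anti-pH2AX(S139)-cryptate/anti-H2AX-d2 detection after 24 hr at room temperature; emissions 665 and 620 nm.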

The nature of experiment [14]: qHTS assay to identify small molecule agonists of the hypoxia (HIF-1) signaling pathway (AID 1224846; active = well fitted activation curve with a large enough effect in the signal ratio in the repeat runs, not every such curve was filed as active; the % refers to the signal ratio). Summed up: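 HRE-bla ME-180 cells (beta-lactamase reporter under hypoxia response element) were plated at 2,000 cells/well in medium with 0.5% dialyzed FBS, rested 5 hrs, then given compounds in DMSO for 17 hrs at 37C, 5% CO2. Reporter induction was read with CCF4-AM FRET substrate.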

Experiment [15] deals with Nuclear receptor subfamily 1 group I member 3 (Homo sapiens) (UniProt Q14994). Nature of the experiment: qHTS assay to identify small molecule antagonists of the constitutive androstane receptor (CAR) signaling pathway (AID 1224838). Also: nearly all actives have a fitted effect of over 40% in size. Summed up:
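HepG2 cells stably co-transfected with hCAR and a CYP2B6-2.2kb luciferase reporter were seeded 4 h before compound addition at 15 concentrations. Cells were stimulated with 50 nM CITCO (final) for 24 h at 37 C; luciferase luminescence was then read.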

For experiment [16] the target is unchanged. In words: qHTS assay to identify small molecule agonists of the constitutive androstane receptor (CAR) signaling pathway (AID 1224839). Also: nearly all actives have a fitted effect of over 15% in size. Also: potency is read from the fitted curve at half-maximal effect.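 As to activation: HepG2 cells stably carrying human CAR and a CYP2B6 luciferase reporter; series mostly up to about 92 µM.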 Summed up:
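Compounds tested at 15 concentrations on HepG2 cells stably harbouring hCAR and CYP2B6-2.2kb reporter constructs, co-treated with PK11195 (0.75 uM final), 24 h at 37 C; luminescent reporter signal quantified.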

Experiment [17] addresses Retinoic acid receptor RXR-alpha (Homo sapiens) (UniProt P19793). Nature of the experiment: qHTS assay to identify small molecule agonists of the RXR signaling pathway (AID 1159527; calls by dose curve; also: nearly all actives have a fitted effect of over 35% in size). Summed up: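 Using 9-cis retinoic acid as the reference agonist, chemicals were tested in HEK 293T cells […] for 16 hr; substrate loading lasted 2 hr at room temperature.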

Experiment [18] can be described thus: qHTS assay to identify small molecule antagonists of the retinoic acid receptor (RAR) signaling pathway (AID 1159552; also: nearly all actives have a fitted effect of over 50% in size). Summed up:
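Test chemicals and DMSO controls were pin-transferred onto C3RL4 cells a day after seeding; retinol (1 uM final) followed at once. Luminescent reporter output was quantified after 6 hr of co-incubation and 30 min with detection reagent.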

Experiment [19] in a line: qHTS assay to identify small molecule antagonists of the estrogen related receptor (ERR) signaling pathway - cell viability counter screen (AID 1224818).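 Also: series mostly up to about 46 µM; viability measured after 17.5 h of compound exposure.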 Summed up:
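ERR reporter cells plated 6 h at 37 C/5% CO2, then compounds in DMSO pin-transferred and incubated 17.5 h at 37 C. Viability read as CellTiter-Fluor fluorescence after 30 min at 37 C.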

Experiment [20] in a line: qHTS assay to identify small molecule antagonists of the estrogen related receptor signaling pathway with the pleiotropic PPARgamma coactivator (PGC) cell viability counter screen (AID 1224822; also: series mostly up to about 46 µM). Summed up:
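PGC/ERR cells were seeded at 2,000 cells/well, rested 6 h at 37 C/5% CO2, then given compounds in DMSO by pin tool and incubated 17.5 h at 37 C. Viability came from CellTiter-Fluor fluorescence after 30 min.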

Values joined by “and” are separate entries in the source; they are usually repeats but may differ in a detail not shown here. Equal entries are not always repeated. Results filed as inconclusive are left out. Where a structure was tested more than once in an assay, its records may differ in their call. Active and inactive are the calls of the source. Unless noted, calls follow the shape of the dose curve; as a rule, active = well fitted curve in the direction sought with a large enough effect in the repeat runs; inconclusive = weak or mixed curves; inactive = no such curve, though single readings can be large; an effect the other way counts as inactive or inconclusive.

Chain of Retinoic acid receptor RXR-alpha (Homo sapiens) (P19793 whole entry, looked up): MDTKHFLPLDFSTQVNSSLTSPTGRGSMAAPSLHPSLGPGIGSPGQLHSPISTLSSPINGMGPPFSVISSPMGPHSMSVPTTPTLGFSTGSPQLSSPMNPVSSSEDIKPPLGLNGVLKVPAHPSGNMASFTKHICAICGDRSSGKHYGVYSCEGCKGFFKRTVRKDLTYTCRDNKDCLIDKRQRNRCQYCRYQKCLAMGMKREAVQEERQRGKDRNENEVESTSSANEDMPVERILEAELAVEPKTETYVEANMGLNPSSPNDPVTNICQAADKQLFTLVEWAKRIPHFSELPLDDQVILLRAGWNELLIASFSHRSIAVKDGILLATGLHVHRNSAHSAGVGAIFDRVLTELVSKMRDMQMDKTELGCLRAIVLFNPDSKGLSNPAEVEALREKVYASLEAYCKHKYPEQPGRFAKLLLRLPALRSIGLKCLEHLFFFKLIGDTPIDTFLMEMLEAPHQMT
Chain of Nuclear receptor subfamily 1 group I member 3 (Homo sapiens) (Q14994 whole entry, looked up): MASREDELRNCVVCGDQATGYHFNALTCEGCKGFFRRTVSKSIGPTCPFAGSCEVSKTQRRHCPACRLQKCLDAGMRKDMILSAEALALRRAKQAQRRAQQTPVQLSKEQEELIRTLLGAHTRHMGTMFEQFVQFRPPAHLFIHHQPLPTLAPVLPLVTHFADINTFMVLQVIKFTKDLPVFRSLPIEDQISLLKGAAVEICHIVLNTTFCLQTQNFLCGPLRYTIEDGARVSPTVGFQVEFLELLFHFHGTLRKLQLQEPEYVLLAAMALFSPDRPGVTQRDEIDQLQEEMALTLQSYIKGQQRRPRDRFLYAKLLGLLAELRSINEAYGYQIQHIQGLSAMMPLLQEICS
Chain of Thyrotropin receptor (Homo sapiens) (P16473 whole entry, looked up): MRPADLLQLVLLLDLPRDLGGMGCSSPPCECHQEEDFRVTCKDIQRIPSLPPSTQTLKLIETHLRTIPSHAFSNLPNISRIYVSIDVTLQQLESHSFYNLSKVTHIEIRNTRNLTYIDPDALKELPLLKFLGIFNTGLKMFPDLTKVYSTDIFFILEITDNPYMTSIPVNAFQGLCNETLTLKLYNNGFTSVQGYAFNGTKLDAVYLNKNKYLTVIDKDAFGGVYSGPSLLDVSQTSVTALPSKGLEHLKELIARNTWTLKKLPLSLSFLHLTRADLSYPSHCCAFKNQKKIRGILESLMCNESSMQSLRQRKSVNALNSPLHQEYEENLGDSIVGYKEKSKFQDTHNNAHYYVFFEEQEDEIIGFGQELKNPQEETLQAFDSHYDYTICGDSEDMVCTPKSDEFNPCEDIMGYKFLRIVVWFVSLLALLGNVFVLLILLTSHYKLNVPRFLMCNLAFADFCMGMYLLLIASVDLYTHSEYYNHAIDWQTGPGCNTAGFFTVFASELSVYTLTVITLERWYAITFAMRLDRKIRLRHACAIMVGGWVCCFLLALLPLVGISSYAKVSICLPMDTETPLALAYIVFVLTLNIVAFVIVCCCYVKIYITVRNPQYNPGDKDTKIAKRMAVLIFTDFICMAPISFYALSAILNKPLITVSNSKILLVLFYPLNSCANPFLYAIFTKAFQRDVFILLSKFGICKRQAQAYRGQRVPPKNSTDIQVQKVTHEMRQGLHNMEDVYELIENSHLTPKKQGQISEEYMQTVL
Chain of Luciferin 4-monooxygenase (Photinus pyralis) (P08659 whole entry, looked up): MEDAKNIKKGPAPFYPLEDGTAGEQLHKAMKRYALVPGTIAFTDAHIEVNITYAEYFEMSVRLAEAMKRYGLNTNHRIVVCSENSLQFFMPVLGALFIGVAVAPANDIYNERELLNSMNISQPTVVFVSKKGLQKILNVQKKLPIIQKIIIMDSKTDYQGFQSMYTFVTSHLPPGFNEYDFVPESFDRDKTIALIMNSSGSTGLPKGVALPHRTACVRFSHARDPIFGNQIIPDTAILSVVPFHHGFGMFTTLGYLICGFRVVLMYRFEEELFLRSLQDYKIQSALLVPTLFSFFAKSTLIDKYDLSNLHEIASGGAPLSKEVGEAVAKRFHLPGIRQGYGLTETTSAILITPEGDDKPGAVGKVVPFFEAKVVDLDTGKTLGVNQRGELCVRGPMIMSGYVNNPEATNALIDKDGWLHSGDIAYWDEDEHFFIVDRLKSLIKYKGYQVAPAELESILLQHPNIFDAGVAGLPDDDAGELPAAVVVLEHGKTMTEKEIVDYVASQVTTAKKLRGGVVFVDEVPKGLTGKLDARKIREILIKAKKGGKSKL

For the compound `CCCCC(CC)COC(=O)C(C#N)=C(c1ccccc1)c1ccccc1` (configuration not stated), the Potency entry in [1], in [3], in [4], in [5], in experiment [6] and in experiment [7] was “inactive” throughout. The Potency entry in experiment [8], in [9], in [11], in [12] and in experiment [13] was “inactive” in each case. For the same compound, the outcome in experiment [2], in experiment [10] and in experiment [14] was inactive.

Take `CSCCC=O`: the Potency result in [1], in experiment [3], in experiment [4], in experiment [5], in experiment [6] and in experiment [7] was “inactive” each time. For the same compound, the Potency result in experiment [15], in experiment [16], in [8], in experiment [9], in [12] and in experiment [13] was “inactive” each time. The result in [2], in experiment [10] and in [14] was inactive.

Take `CC(O)COCC(C)O` (configuration not stated): the Potency result in [17], in experiment [1], in experiment [4], in experiment [5], in [6] and in experiment [7] was “inactive” in each case. For the same compound, the Potency entry in [8], in experiment [11], in experiment [12] and in experiment [13] was “inactive” each time. Moreover, the compound was classed as inactive in [2] and in experiment [14].

Regarding `CC(C)(C)[C@@H](O)[C@@H](Cc1ccc(Cl)cc1)n1cncn1`, the Potency entry in experiment [1], in [3], in experiment [4], in [5], in experiment [6] and in experiment [7] was “inactive” throughout. Further, the Potency result in experiment [8], in [11], in [12] and in [13] was “inactive” each time. Moreover, the result in experiment [2] and in experiment [14] was inactive.

For `C=CCOC(=O)c1ccccc1C(=O)OCC=C`, the Potency result in [1], in experiment [18], in [3], in [4], in experiment [5] and in [6] was “inactive” each time. The Potency result in [7], in [8], in experiment [11], in experiment [12] and in experiment [13] was “inactive” throughout. Moreover, the call in [2] and in experiment [14] was inactive.

Turning to `Oc1cccc2ccccc12`, the Potency result in experiment [17], in experiment [1], in experiment [4], in experiment [6], in experiment [7] and in [15] was “inactive” each time. The Potency entry in experiment [8], in experiment [11] and in experiment [12] was “inactive” in each case. Further, the call in experiment [2] and in experiment [14] was inactive. The Potency in [16] was 62.8 µM (active) and 61.1 µM (active); in [13] it was 103 µM (active).

On to `O=C(O)c1cc(=O)c2c(OCC(O)COc3cccc4oc(C(=O)O)cc(=O)c34)cccc2o1`, for which the Potency entry in experiment [1], in [18], in experiment [3], in [4], in experiment [5] and in experiment [6] was “inactive” each time. The Potency entry in experiment [7], in experiment [15], in experiment [16], in experiment [8], in experiment [11] and in [12] was “inactive” in each case. Also, the Potency result in experiment [13] was “inactive”. The outcome in [2] was inactive.

Take `CC[C@H](C)C(=O)O[C@H]1C[C@@H](C)C=C2C=C[C@H](C)[C@H](CC[C@@H]3C[C@@H](O)CC(=O)O3)[C@H]21`: the Potency is 8.83 µM (active) in experiment [1]; 69.6 µM (active) and inactive in experiment [4]; 69.6 µM (active) and inactive in experiment [8]. In addition, the result in [2], in [10] and in experiment [14] was inactive. Further, the Potency result in experiment [5], in [6], in experiment [7], in experiment [15], in [16] and in experiment [9] was “inactive” in each case. Besides, the Potency result in [11], in [12] and in experiment [13] was “inactive” each time.

On to `OCCOCCN1CCN(C2=Nc3ccccc3Sc3ccccc32)CC1`, for which the Potency entry in experiment [1], in experiment [3], in experiment [4], in experiment [6], in [7] and in [8] was “inactive” each time. The Potency entry in experiment [11], in experiment [12] and in experiment [13] was “inactive” in each case. For the same compound, the result in experiment [2] and in experiment [14] was inactive.

In the case of `CCCSc1ccc2nc(NC(=O)OC)[nH]c2c1`, the Potency entry in experiment [1], in [18], in experiment [4], in experiment [6], in experiment [7] and in experiment [15] was “inactive” in each case. Moreover, the Potency result in experiment [8] and in experiment [12] was “inactive” each time. Further, the compound was called inactive in experiment [2] and in [14]. Moreover, the Potency in experiment [3] was 6.11 µM (active) and 21.1 µM (active); in experiment [5], 3.99 µM (active) and 4.36 µM (active); in experiment [16], 9.44 µM (active).

On to `COc1ccc(Cl)cc1C(=O)NCCc1ccc(S(=O)(=O)NC(=O)NC2CCCCC2)cc1`, for which the Potency result in experiment [1], in experiment [18], in [3], in experiment [4], in [6] and in experiment [7] was “inactive” throughout. Also, the Potency result in experiment [15], in [16], in experiment [8], in experiment [11], in experiment [12] and in [13] was “inactive” each time. The compound was called inactive in experiment [2], in experiment [19] and in experiment [20].

As for `COS(C)(=O)=O`, the Potency entry in experiment [1], in [4], in experiment [5], in [6], in experiment [7] and in experiment [15] was “inactive” throughout. Moreover, the Potency entry in experiment [16], in experiment [8], in experiment [11], in experiment [12] and in experiment [13] was “inactive” each time. Besides, the result in experiment [2], in experiment [10] and in [14] was inactive. In addition, in [9], the Potency was 35.7 µM (active) and inactive.
